SMILES strings stand for the structures. The panel holds about 83,000 compounds, 20% with a hit somewhere; the sample as a whole holds those more often.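 Each cell line was grown in a 96-well plate and treated with one concentration of compound for 48 hours. Values below 10 were considered active.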 Values without a mark were called inactive. Calls of active or inactive are those of the source.

Common to all, as to test: NCI-60 one-dose screen, 48 h (100 = growth as untreated, 0 = no growth, -100 = all killed)
Holding throughout (settings): 10 µM unless noted

For assay [1], the system named is T-47D breast.
Assay [2] concerns BT-549 breast.
The subject of assay [3] is MDA-MB-435 melanoma.
Assay [4] concerns SW-620 colon.
Assay [5] concerns MCF7 breast.
Assay [6] has as its system HCT-116 colon.
Assay [7] has as its system HCC-2998 colon.
Assay [8] deals with KM12 colon.

With `CCn1cc(C(=O)O)c(=O)c2cc(F)c(N3CCN(S(=O)(=O)c4ccc(OC)c(OC)c4)CC3)cc21`, the growth in assay [1] is 87.2%; in assay [2], 105%; in assay [3], 98.9%; in assay [4], 113%; in assay [5], 100%; in assay [6], 105%. The growth in assay [7] is 104%; in assay [8] it was 96.2%.

Take `O=C(CCC(=O)OC1CCCC1)OC1CCCC1`: the growth in assay [1] was 94.1%; in assay [2], 99.9%; in assay [3] it was 100%; in assay [4] it was 103%; in assay [5], 95.2%; in assay [6], 109%. Besides, the growth in assay [7] is 101%; in assay [8] it was 102%.

On to `Clc1nc2ccccc2nc1CI`, for which the growth was 108% in assay [1]; 92% in assay [2]; 89.2% in assay [3]; 36.3% in assay [4]; 91.1% in assay [5]; 23% in assay [6]. For the same compound, the growth in assay [7] is 117%; in assay [8], 104%.

Consider `CC(=O)Nc1ccc2c(c1)/C(=C\C=C/c1ccc([N+](C)(C)C)cc1)c1ccccc1-2`, for which the growth in assay [1] was 41.4%; in assay [2], 94.6%; in assay [3], 96%; in assay [4], 99%; in assay [5] it was 60.4%; in assay [6], 70.3%. Also, the values for the growth in assay [7] and in assay [8] were 114% and 97.1%, respectively.

For the compound `COc1ccc(-c2cn[nH]c2-c2cc(OC)c3c(c2)OCO3)cc1`, the growth in assay [1] was 44%; in assay [2], 59.3%; in assay [3], -55.4% (active); in assay [4] it was 21.9%; in assay [5] it was 13.1%; in assay [6] it was 13.6%. Further, the growth was 16.8% in assay [7] and 17.6% in assay [8].

For `CN1C(=O)[C@H]2c3c1cccc3[C@@]13NC(=O)O[C@H]1[C@H](CCC3(C)C)C2(C)C`, the growth in assay [1] was 87.8%; in assay [2] it was 102%; in assay [3], 102%; in assay [4], 114%; in assay [5], 99.7%; in assay [6], 103%. Moreover, the values for the growth in assay [7] and in assay [8] were 106% and 103%, respectively.

Turning to `CC(=O)N1Cc2ccccc2C(C)Cc2cc(Cl)ccc21` (stereo unspecified), the growth in assay [1] is 100%; in assay [2], 115%; in assay [3], 106%; in assay [4], 106%; in assay [5], 102%; in assay [6], 105%. In addition, the growth in assay [7] was 100%; in assay [8] it was 103%.

As to `O=S(=O)(NCCNc1cc(-c2cn(-c3ccccc3)nc2-c2ccccc2)ccn1)c1ccc(F)cc1`, the growth is 50.5% in assay [1]; 94.8% in assay [2]; 83.9% in assay [3]; 95.4% in assay [4]; 86.3% in assay [5]; 79.4% in assay [6]. The results for the growth in assay [7] and in assay [8] were 102% and 87.3%, respectively.

Regarding `O=C(CN1CCN(c2cc3c(cc2F)c(=O)c(C(=O)O)cn3C2CC2)CC1)Nc1ccc(C(=O)/C=C/c2ccc(Cl)cc2)cc1`, the growth was 106% in assay [1]; 91.1% in assay [2]; 101% in assay [3]; 111% in assay [4]; 91.7% in assay [5]; 41.3% in assay [6]. The figures for the growth in assay [7] and in assay [8] were 103% and 120%, respectively.

Turning to `COc1ccc2c(c1)C=CC(C#N)N2C(=O)c1ccccc1` (stereo unspecified), the growth was 69.8% in assay [1]; 0.256% (active) in assay [2]; -52.4% (active) in assay [3]; 21.6% in assay [4]; 15% in assay [5]; 8.13% (active) in assay [6]. Also, the growth in assay [7] is 18.6%; in assay [8] it was 13.4%.

Take `CCNC(=O)CCCCC(=O)c1c(C)[nH]c(/C=C2\N=C(c3ccc[nH]3)C=C2OC)c1C`: the growth in assay [1] was -46.3% (active); in assay [2], -36.1% (active); in assay [3] it was -18.4% (active); in assay [4], -65.4% (active); in assay [5] it was -17.4% (active); in assay [6], -100% (active). The growth is 48.6% in assay [7] and -56.9% (active) in assay [8].

As to `O=S(=O)(NCCNc1nccc(-c2c(-c3ccccc3)nc3sccn23)n1)c1ccc(O)cc1`, the growth is 41.2% in assay [1]; 48.9% in assay [2]; 10.5% in assay [3]; 30% in assay [4]; 18.5% in assay [5]; 21.5% in assay [6]. The growth in assay [7] is 64.9%; in assay [8], 21.6%.

Take `COc1cc(OC)c(C(=O)/C=C/c2ccc(C#N)cc2)c(OC)c1`: the growth in assay [1] is 18.5%; in assay [2], -7.5% (active); in assay [3], 5.64% (active); in assay [4], 9.15% (active); in assay [5] it was 13.8%; in assay [6], 10.2%. The growth in assay [7] was 36.8%; in assay [8] it was 7.74% (active).

Consider `O=C(NCCc1c[nH]c2ccccc12)C1Cc2ccccc2CN1C(=O)c1ccco1` (stereo unspecified), for which the growth was 105% in assay [1]; 102% in assay [2]; 116% in assay [3]; 103% in assay [4]; 90.3% in assay [5]; 102% in assay [6]. Moreover, the growth in assay [7] was 164%; in assay [8], 105%.

With `CCO/C=N/NC(=O)c1ccncc1`, the growth in assay [1] is 106%; in assay [2], 114%; in assay [3], 110%; in assay [4], 104%; in assay [5], 101%; in assay [6], 105%. Also, the growth is 113% in assay [7] and 106% in assay [8].

Turning to `N#Cc1ncc(-c2ccc(F)c(F)c2F)c(NC2CCCCCC2)n1`, the growth in assay [1] is 62.7%; in assay [2], 71%; in assay [3], 96%; in assay [4], 98%; in assay [5], 83.5%; in assay [6], 72.6%. The growth was 95.8% in assay [7] and 74% in assay [8].

For `NC(=O)c1cccc(N2Cc3ccccc3OC3=C2C(=O)c2c(O)ccc(O)c2C3=O)c1`, the growth in assay [1] was -36.9% (active); in assay [2] it was -56.8% (active); in assay [3], -27.3% (active); in assay [4], -66.6% (active); in assay [5], -22.3% (active); in assay [6], -69.1% (active). For the same compound, the values for the growth in assay [7] and in assay [8] were -21.1% (active) and -48.9% (active), respectively.

With `COc1ccc(C(=O)c2cc(OC)c(OC)c(OC)c2)cc1/C=C/C(=O)c1ccc(OC)c(OC)c1`, the growth in assay [1] was 35.2%; in assay [2], 36.5%; in assay [3] it was 20%; in assay [4] it was 9.37% (active); in assay [5], 17.3%; in assay [6], 10.4%. For the same compound, the growth was 45.9% in assay [7] and 9.37% (active) in assay [8].

On to `CN1CCN(c2ccc3cc(-c4nc5ccccc5[nH]4)c(=O)oc3c2)CC1`, for which the growth in assay [1] was 76.9%; in assay [2], 87.7%; in assay [3], 99.5%; in assay [4], 107%; in assay [5] it was 73.6%; in assay [6] it was 81.9%. Moreover, the growth was 114% in assay [7] and 90% in assay [8].

As for `O=C(Cc1n[nH]c(=O)c2ccccc12)OCc1c(Cl)cccc1Cl`, the growth in assay [1] was 100%; in assay [2], 138%; in assay [3] it was 84.7%; in assay [4], 86.9%; in assay [5], 69.9%; in assay [6], 49.9%. The growth in assay [7] was 70.8%; in assay [8], 66.1%.

For the compound `CC(C)C[C@H](NC(=O)[C@H](Cc1ccccc1)n1ccc(N2CCCCC2)cc1=O)B(O)O`, the growth in assay [1] was -20.4% (active); in assay [2], 31.3%; in assay [3] it was -66% (active); in assay [4], 6.5% (active); in assay [5], 31.3%; in assay [6] it was 2.64% (active). Moreover, the results for the growth in assay [7] and in assay [8] were -36.9% (active) and 1.6% (active), respectively.

Consider `CCn1cc(C(=O)O)c(=O)c2cc(F)c(N3CCN(S(=O)(=O)c4cccc5ccccc45)CC3)cc21`, for which the growth in assay [1] is 5.29% (active); in assay [2] it was -4.35% (active); in assay [3] it was 11.4%; in assay [4] it was 22.8%; in assay [5], 14.6%; in assay [6] it was 5.45% (active). For the same compound, the growth in assay [7] was 31.6%; in assay [8], 11.7%.

Regarding `O=S(=O)(NCCCNc1cc(-c2cn(-c3ccccc3)nc2-c2cccc(O)c2)ccn1)c1ccc(C(F)(F)F)cc1`, the growth in assay [1] was 35.1%; in assay [2] it was 42.2%; in assay [3], 34.9%; in assay [4] it was 27.4%; in assay [5] it was 22%; in assay [6], 29%. In addition, the growth was -30.5% (active) in assay [7] and 23.3% in assay [8].

Consider `NS(=O)(=O)c1ccc(NCC(=O)Nc2ccc(-c3nc4ccccc4s3)cc2)cc1`, for which the growth in assay [1] was 46.4%; in assay [2], 14.5%; in assay [3], 77%; in assay [4], 63.7%; in assay [5] it was 27.6%; in assay [6], 25.1%. The growth in assay [7] was 87.6%; in assay [8] it was 61.6%.

Regarding `CCCCCc1c(C)[nH]c(/C=c2\[nH]/c(=C3/C=c4ccccc4=N3)cc2OC)c1C`, the growth in assay [1] was -6.71% (active); in assay [2], -35.2% (active); in assay [3], -53.6% (active); in assay [4], -36.1% (active); in assay [5] it was -54.5% (active); in assay [6], -97.2% (active). Moreover, the figures for the growth in assay [7] and in assay [8] were -11.4% (active) and -21.7% (active), respectively.

With `O=C(Cc1c(F)cccc1Cl)Nc1ccc(S(=O)(=O)Nc2ncccn2)cc1`, the growth was 102% in assay [1]; 90.8% in assay [2]; 101% in assay [3]; 102% in assay [4]; 96.2% in assay [5]; 102% in assay [6]. For the same compound, the growth in assay [7] is 97.3%; in assay [8], 111%.

Turning to `O=C(CN1CCOCC1)Nc1ccc(-c2nc3ccccc3s2)cc1`, the growth in assay [1] is 93.3%; in assay [2] it was 104%; in assay [3], 108%; in assay [4], 108%; in assay [5], 48.8%; in assay [6], 96.1%. The growth was 88% in assay [7] and 107% in assay [8].

As for `COc1ccc(NC(=O)CSc2nc3ccccc3c(=O)n2Cc2cc(OC)c(OC)c(OC)c2)cc1`, the growth in assay [1] is 84%; in assay [2], 89.1%; in assay [3], 101%; in assay [4], 104%; in assay [5] it was 93.8%; in assay [6] it was 89.5%. Moreover, the growth in assay [7] is 109%; in assay [8] it was 97.7%.

As for `N=C(N)c1ccc(-c2ccc(-c3ccc(Cl)cc3)o2)nc1`, the growth in assay [1] is -75.4% (active); in assay [2] it was -88% (active); in assay [3], -84.5% (active); in assay [4], -93.4% (active); in assay [5] it was -81.4% (active); in assay [6], -84.4% (active). Besides, the growth in assay [7] was -71.9% (active); in assay [8], -93.4% (active).

As to `O=C(CNC(=O)c1cccc2ccccc12)Nc1ccccc1Oc1ccccc1`, the growth is 12.1% in assay [1]; -0.557% (active) in assay [2]; -5.12% (active) in assay [3]; 22.8% in assay [4]; 11.3% in assay [5]; -2.26% (active) in assay [6]. Also, the growth in assay [7] is 21%; in assay [8], 9.93% (active).

For the compound `COc1cccc(-c2nc3sccn3c2-c2ccnc(NCCNS(=O)(=O)c3ccccc3)n2)c1`, the growth in assay [1] was 9.54% (active); in assay [2] it was 58.2%; in assay [3] it was 29.8%; in assay [4], 106%; in assay [5], 53.3%; in assay [6] it was 49.7%. Moreover, the growth in assay [7] was 119%; in assay [8] it was 53.4%.

With `Cc1cc(C)c(NC(=O)c2sc3nc4c(cc3c2N)CN(Cc2ccccc2)CC4)c(C)c1`, the growth was 27.4% in assay [1]; 52.2% in assay [2]; -18.6% (active) in assay [3]; 23.7% in assay [4]; 17.6% in assay [5]; 22.6% in assay [6]. Further, the growth in assay [7] is 62.3%; in assay [8], 19.4%.

The values above are taken from PubChem BioAssay (NCI).
